Activity calls are given as the source filed them. The calls were made as follows: active = hit-call score of the fitted dose curve at least 0.9, where 1 is the maximum; inactive = score below 0.9.
What follows are molecules tested on Transforming growth factor beta 1 (TGFb1), TGFB1 (gene 7040) (assay: BSK_KF3CT_TGFb1: BioMAP Diversity Plus: KF3CT Assay for Transforming growth factor beta 1 (TGFb1) Biomarker Activity (AID 2283072)). Settings: primary human keratinocytes with fibroblasts; actives raise or lower the signal.
Experimental: BSK_KF3CT is a cell-based, multiplexed-readout assay that uses keratinocytes and foreskin fibroblasts, a human skin primary cell co-culture, with measurements taken at 24 hours after chemical dosing in a 96-well plate.BSK_KF3CT_TGFb1 is an assay component measured in the BSK_KF3CT assay. It measures TGF-b1 antibody related to regulation of gene expression using ELISA technology.Data from the assay component BSK_KF3CT_TGFb1 was analyzed into 1 assay endpoint. This assay endpoint, BSK_KF3CT_TGFb1, was analyzed with bidirectional fitting relative to DMSO as the negative control and baseline of activity. Using a type of binding reporter, gain or loss-of-signal activity can be used to understand changes in the signaling as they relate to the gene TGFB1. Furthermore, this assay endpoint can be referred to as a primary readout, because this assay has produced multiple assay endpoints where this one serves a signaling function. To generalize the intended target to other relatable targets, this assay endpoint is annotated to the growth factor intended target family, where the subfamily is transforming growth factor beta.
The levels of cell surface (or secreted, indicated by the prefix "s") biomarker endpoints were measured by ELISA. Overt cytotoxicity to cells in confluent adherent cultures (all systems other than the BT system) was assessed by measuring total protein levels using sulforhodamine B (SRB) staining in parallel cultures at the time of biomarker measurements, indicated as SRB endpoints. For proliferation assays for adherent cell types, individual cell types are cultured at sub-confluence and relative cell numbers quantified by SRB staining at time points optimized for each system (48 h: 3C and CASM3C systems; 72 h: BT and HDF3CGF systems; 96 h: SAg system). SRB was performed by staining cells with 0.1% SRB after fixation with 10% TCA and reading wells at 560 nm.Viability and proliferation of PBMC (T cells) was quantified by Alamar Blue reduction for the SAg and BT systems. For PBMC viability (referred to as PBMC Cytotoxicity within the assay endpoint names), cells were plated (75,000/well in a 96-well plate) and then chemical samples added for 1 h before addition of activators, SEB and TSST-1 (20 ng/mL final concentration each). Cells were incubated for 90 h. Then, Alamar Blue (20 uL/well) (Invitrogen, Cat DAL1100) was added for 6 h, and the plates were read with a fluorescence microplate reader at 546/580 nm (excitation/emission). For PBMC proliferation, cells were plated and activated as above but incubated for only 16 h prior to addition of Alamar Blue. Plates were read after 6 h.
In the case of `c1ccc(-c2cccc(-c3ccccc3)c2)cc1`, the outcome is reported as “inactive”. With `CC1(C)[C@H](C(=O)O[C@H](C#N)c2cccc(Oc3ccccc3)c2)[C@@H]1/C=C(\Cl)C(F)(F)F` the outcome was “inactive”. In the case of `Oc1ccc(Cc2ccc(O)cc2)cc1`, the outcome is reported as “inactive”. With `COCC(=O)N(c1c(C)cccc1C)[C@H](C)C(=O)OC` the outcome was “inactive”. For `Cc1cccc(OP(=O)(Oc2cccc(C)c2)Oc2cccc(C)c2)c1`, the outcome was “inactive”. `O=S(=O)(c1ccc(Cl)cc1)c1cc(Cl)c(Cl)cc1Cl` was tested, and the AC50 was 5.16 µM (active). With `CCOP(=S)(OCC)OP(=S)(OCC)OCC` the outcome was “inactive”. For `OC(Cc1ccccc1Cl)(Cn1[nH]cnc1=S)C1(Cl)CC1` (stereo not given), the AC50 was 16.9 µM (active). `CCCCCCCCCCCCc1cccc(S(=O)(=O)O)c1` was tested, and the AC50 was 25.3 µM (active). In the case of `O=C(N[C@H]1CN2CCC1CC2)c1ccc2c(c1)OCCO2`, the outcome is reported as “inactive”. For `CN(C)C(=S)S`, the outcome was “inactive”. For `Clc1cccc(Cl)c1`, the outcome was “inactive”. `CCC(C)(C#N)N=NC(C)(C#N)CC` (stereo not given) was tested, and the outcome was “inactive”. For `O=C(CCl)NCO`, the outcome was “inactive”. With `Cc1cc(C)cc(C)c1` the outcome was “inactive”. `O=S(=O)(C(Cl)(Cl)Cl)C(Cl)(Cl)Cl` was tested, and the outcome was “inactive”. For `Oc1c(Br)cc(Br)cc1Br`, the outcome was “inactive”. For `O=[N+]([O-])c1cccc2ccccc12`, the outcome was “inactive”. In the case of `N#CCCC(Br)(C#N)CBr` (stereo not given), the AC50 is reported as 11.3 µM (active). With `Cc1cc(Cl)ccc1OC(C)C(=O)O` (stereo not given) the outcome was “inactive”. `COc1ccccc1N` was tested, and the outcome was “inactive”. In the case of `CC(C=O)Cc1ccc2c(c1)OCO2` (stereo not given), the outcome is reported as “inactive”. With `Oc1cccc(-c2ccccc2)c1` the outcome was “inactive”. With `OCCN(CCO)CCO` the outcome was “inactive”. In the case of `CC(C)=CC1C(C(=O)OCc2cccc(Oc3ccccc3)c2)C1(C)C` (stereo not given), the outcome is reported as “inactive”. For `Cc1ccc(OP(=O)(Oc2ccc(C)cc2C)Oc2ccc(C)cc2C)c(C)c1`, the outcome was “inactive”. For `CC(C)(COCC1CO1)COCC1CO1` (stereo not given), the outcome was “inactive”. `Oc1c(Cl)cc(Cl)cc1Cl` was tested, and the outcome was “inactive”. `Cc1cc(C(C)(C)c2ccc(O)c(C)c2)ccc1O` was tested, and the AC50 was 10 µM (active). `CCOP(=O)(OCC)OC(=CCl)c1ccc(Cl)cc1Cl` was tested, and the AC50 was 27.1 µM (active). With `C#CCOC(=O)/C=C(C)/C=C/CC(C)CCCC(C)C` (stereo not given) the outcome was “inactive”. `Nc1ccc(N)cc1` was tested, and the outcome was “inactive”. In the case of `CCN(CC)C(=O)C(Cl)=C(C)OP(=O)(OC)OC`, the outcome is reported as “inactive”. `CCOP(=O)(OCC)SCCSCC` was tested, and the outcome was “inactive”. For `N#Cc1cccnc1`, the outcome was “inactive”. For `Cc1ccccc1OP(=O)(Oc1ccccc1)Oc1ccccc1`, the AC50 was 0.016 µM (active). With `CC(C)N(C(=O)CCl)c1ccccc1` the AC50 was 20 µM (active). For `NC(=O)CCl`, the outcome was “inactive”. `Oc1cc(Cl)c(Cl)cc1Cl` was tested, and the outcome was “inactive”. `Cc1c([N+](=O)[O-])c(C)c([N+](=O)[O-])c(C(C)(C)C)c1[N+](=O)[O-]` was tested, and the outcome was “inactive”.
